The list is not random: actives were taken first. Their share in the collection is about 19%.
TDP1 cell CPT: qHTS for Inhibitors of human tyrosyl-DNA phosphodiesterase 1 (TDP1): qHTS in cells in presence of CPT | Potency, µM (top dose mostly 46.2 µM), for inactives: top-dose activity change, negative = growth inhibition, usual class: inhibitors | chicken DT40 Tdp1-/-;hTDP1 cells + 20 nM CPT, ATP luminescence, 48 h | 420,000 compounds, 12% hits; note: nearly all actives have a fitted effect of over 55% in size
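Chicken DT40 Tdp1-/- cells stably complemented with human TDP1 were seeded at 400 cells/well in medium containing 20 nM camptothecin, exposed to pin-transferred compounds, and grown at 37 °C for at least 48 hr. Viability was read as ATP luminescence.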
KB-3-1 tox: qHTS assay for MDR1-selective chemotherapeutics: Primary screen using the parental adenocarcinoma cell KB-3-1. 400,000 compounds, 1.4% hits. KB-3-1 viability, CellTiter-Glo ATP luminescence, 72 h. Potency, µM (series often up to 46.1 µM), usual class: cytotoxic; note: nearly all actives have a fitted effect of over 60% in size
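Here the drug-naive KB-3-1 line serves as comparator for MDR sub-line selectivity; cells received compound titrations, 72 h at 37 °C, then CellTiter-Glo readout.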
HT1080-NT tox: qHTS for induction of synthetic lethality in tumor cells producing 2HG: qHTS for the HT-1080-NT fibrosarcoma cell line; HT-1080-NT fibrosarcoma viability, CellTiter-Glo ATP luminescence, 48 h; Potency, µM (doses to about 46.1 µM), inactives show top-dose activity, negative = less viability, actives largely listed as cytotoxic; 360,000 compounds, 1.6% hits; AID 686970, 2013;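 note: NT is the 2HG producing partner of a matched IDH1 knockdown line; 0% = DMSO-treated cells and -100% = media-only wells without cells; nearly all actives have a fitted effect of over 55% in size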
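Viability of the 2HG-overproducing fibrosarcoma line after 48 hours of compound exposure at 37 degrees C was determined by luminescence with CellTiter-Glo, and concentration-effect curves were then fitted and categorized.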
HT1080 IDH1KD tx: qHTS for induction of synthetic lethality in tumor cells producing 2HG: qHTS for the HT-1080-IDH1KD cell line. 360,000 compounds, 2% hits. HT-1080 IDH1 knockdown viability, ATP luminescence, 48 h. Potency, µM (doses to about 46.1 µM), without a hit: at the top dose activity, negative = toxicity, hits mostly cytotoxic;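 note: 0% = DMSO wells and -100% = cell-free medium wells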
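HT-1080-IDH1KD cells (IDH1 knocked down), 750/well in RPMI with 5% FBS, treated with compound 48 h at 37 degrees C. Viability by CellTiter-Glo luminescence, normalised to DMSO and no-cell wells; concentration-response curves classed.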
TDP1 cell noCPT: qHTS for Inhibitors of human tyrosyl-DNA phosphodiesterase 1 (TDP1): qHTS in cells in absence of CPT | 420,000 compounds, 15% hits | DT40 Tdp1-/- hTDP1 cells, no CPT, ATP luminescence, 48 h | Potency, µM (top dose mostly 46.2 µM), inactives show top-dose activity change, negative = growth inhibition, usual class: inhibitors; note: nearly all actives have a fitted effect of over 55% in size
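Seeded 400 DT40-hTDP1 cells/well (vehicle DMSO, no 20 nM CPT); pinned compounds; ≥48 hr at 37 °C; CellTiter-Glo luminescence as viability measure.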
KB-V1 cytotox: qHTS assay for MDR1-selective chemotherapeutics: Primary screen using the drug-selected MDR subline cells KB-V1. KB-V1 MDR cells viability, CellTiter-Glo, 72 h. Potency, µM (top dose mostly 46.1 µM), actives largely listed as cytotoxic. 400,000 compounds, 3.4% hits. AID 1347076, 2019; note: nearly all actives have a fitted effect of over 60% in size
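In this primary screen, KB-V1 cells overexpressing P-gp are incubated with library compounds (lowest to highest concentration) for 72 h at 37 degrees C before a luminescent ATP viability read.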
Active calls of the source: *; i = inactive; ? = inconclusive; . = no result shown. Calls come from the whole dose curve; as a rule, active = well fitted curve in the direction sought with a large enough effect; inconclusive = small, poorly fitted or top-dose-only effect, or another doubt; inactive = no such curve, though single readings can be large; an effect the other way counts as inactive or inconclusive. Unless noted, % is set by controls: 0 for no effect and ±100 for the full control effect; potency is the fitted concentration of half-maximal effect.

SMILES | TDP1 cell CPT | KB-3-1 tox | HT1080-NT tox | HT1080 IDH1KD tx | TDP1 cell noCPT | KB-V1 cytotox
Cc1ccc(NC(=O)N2CCc3ccccc32)cc1C | 7% | i | -17% | -7% | ? | i
O=C1NC[C@@H](CCCCN2C[C@H](Cc3ccccc3)N(CCC3CCCCC3)C(=O)C2=O)N(Cc2ccccc2)C1=O | ? | ? | ? | 21µM* | ? | ?
CCn1c(C)c(C)c2cc(C(=O)NCc3cccc(C)c3)ccc21 | 23µM* | i | . | . | ? | i
Cn1cnc([N+](=O)[O-])c1SCC(=O)NN | -5% | i | 7% | -1% | -10% | i
CC(=NNC(=O)c1ccncc1)c1ccccc1O | 0.18µM* | ? | ? | ? | 0.13µM* | i
COc1ccc(CNc2cc(-c3ccccc3Cl)ncn2)c(OC)c1 | ? | . | . | . | -11% | .
Cc1ccc(CCNC(=O)c2c(C)oc3ncnc(N4CCOCC4)c23)cc1 | 10% | . | . | . | -13% | .
CCOc1ccccc1N1CCN(C(=O)NCc2ccc(Cl)cc2)CC1 | -26% | i | -17% | 0% | ? | ?
CN1C(=O)CSc2ccc(NC(=O)N3CCN(c4ccccn4)CC3)cc21 | ? | i | 4% | 4% | ? | 18µM*
O=S(=O)(c1ccc(NC(=S)NCc2ccc(F)cc2)cc1)N1CCOCC1 | ? | . | -3% | -8% | ? | .
c1csc(-c2csc3nc(CN4CCOCC4)nc(NCc4ccc5c(c4)OCO5)c23)c1 | 23µM* | i | ? | -28% | ? | ?
O=C(NCC(c1ccco1)N1CCc2ccccc2C1)C(=O)Nc1ccccc1 (stereo not drawn) | ? | i | 1% | -10% | ? | i
Cc1ccc2sc(N(CCCN(C)C)C(=O)c3ccc(S(=O)(=O)N4CCc5ccccc5C4)cc3)nc2c1C | 4.6µM* | i | 21µM* | ? | 4.1µM* | i
COc1ccc(-n2cnnc2SCC(=O)Nc2cc(S(=O)(=O)N3CCCCC3)ccc2C)cc1 | ? | i | -3% | 6% | -14% | ?
O=C(COC(=O)c1nc(Cl)c(Cl)c(Cl)c1Cl)NCc1ccccc1 | ? | i | -25% | ? | -16% | i
CCn1cc(C(=O)NCCc2ccccc2)c(=O)c2cc(F)c(N3CCN(C)CC3)cc21 | ? | ? | ? | ? | ? | i
Cc1ccc2nc(-c3cccnc3SCC(=O)N3c4ccccc4CC3C)[nH]c2c1 (stereo not drawn) | ? | i | -27% | -27% | ? | i
C[C@@H]1[C@H](O)C[C@@]23COC(=O)C2=CCC[C@@H]3[C@@]1(C)CC/C(=C/CO)CO | -7% | i | 17% | -9% | -10% | i
CC(=O)N(Cc1ccccc1)Cc1nc2sc(C)c(C)c2c(=O)[nH]1 | 7% | i | -3% | -13% | 13µM* | ?
CC1CN(c2ncnc3c2oc2ccccc23)CC(C)O1 (stereo not drawn) | ? | i | -1% | -14% | 21µM* | ?
COc1ccc(C(=O)Nc2cc(OC)c(Cl)cc2OC)cc1 | -22% | ? | 5% | 12% | ? | i
CC(C)(C)OC(=O)N1CCC2(CC1)Oc1ccc(F)cc1C(=O)C21CC(c2ccccc2)=NO1 (stereo not drawn) | 23µM* | ? | -4% | -8% | ? | i
O=C(/C=C/c1cccnc1)c1ccc(F)c(F)c1 | ? | ? | ? | ? | 16µM* | i
CCSc1nnc(NC(=O)[C@@H](NC(=O)c2ccccc2F)C(C)C)s1 | 1% | i | 5% | 12% | -20% | ?
Nc1nc(Nc2cccc(Cl)c2)nc(NCc2ccco2)c1[N+](=O)[O-] | -22% | 16µM* | ? | 16µM* | ? | ?
SMILES | TDP1 cell CPT | KB-3-1 tox | HT1080-NT tox | HT1080 IDH1KD tx | TDP1 cell noCPT | KB-V1 cytotox
Cc1cccc(NC(=O)c2cccc3c2-c2ccccc2C3=O)n1 | ? | i | -11% | -23% | 16µM* | i
CCCCNC(=O)c1nc(-c2cccs2)oc1-c1ccc(Cl)cc1 | ? | i | 25% | 27% | 15µM* | ?
CC(C)CNc1nnnc2c1sc1nc(N3CCOCC3)c3c(c12)CC(C)(C)SC3 | 29µM* | ? | -1% | -1% | ? | ?
N#Cc1ccccc1NC(=O)C1SC(=Nc2ccccc2)C(C(=O)Nc2ccc(Cl)cc2)=C1N (stereo not drawn) | 16µM* | 5.2µM* | -22% | -5% | 21µM* | 6.5µM*
COC(=O)[C@@]12C[C@@H](CC(=O)N3CCOCC3)C(=O)N(Cc3ccccc3)C1=CCC(C)(C)C2 | -7% | i | 4% | 6% | ? | ?
COc1ccccc1NC(=O)Cn1nnc(-c2ccccc2NC(=O)c2cccs2)n1 | ? | i | 10% | 19% | 21µM* | i
COc1ccc(-c2nc3c4ccccc4ccn3c2CN2CCOCC2)cc1OC | 15µM* | i | -14% | 6% | ? | 16µM*
C(=C\c1ccccc1)/CN1CCN(C(c2cccs2)c2nnnn2Cc2ccccc2)CC1 (stereo not drawn) | ? | ? | ? | ? | 21µM* | ?

Assay outcomes deposited in PubChem by National Center for Advancing Translational Sciences (NCATS).
